Source: PubChem BioAssay (National Center for Advancing Translational Sciences (NCATS))
Rows were chosen to be rich in hits. Some 9.3% of all compounds tested hit in one or more screens of this group.
FMDV antiviral: antivirals against foot and mouth disease virus; actives 1.2% (n = 410,000); Potency, µM (doses to about 57.9 µM), for the others: at the top dose activity change, negative = inhibition, usual class: inhibitors; FMDV antiviral cell-based qHTS; calls by dose curve; tested in HEK293T cells; note: read-out not given here; potency is the fitted concentration of half-maximal effect; nearly all actives have a fitted effect of over 45% in size
Vaccinia Venus: inhibitors of vaccinia virus (Venus reporter) | Vaccinia virus Venus reporter expression, fluorescence | Potency, µM (doses to about 36.5 µM), for inactives: top-dose activity change, negative = inhibition, most hits filed as inhibitors | AID 720580 | actives 0.46% (n = 330,000); calls by dose curve; tested in A549 cells; note: potency is the fitted concentration of half-maximal effect; nearly all actives have a fitted effect of over 30% in size
Vaccinia mCherry: vaccinia inhibition (mCherry reporter); Vaccinia virus mCherry reporter infection, fluorescence; Potency, µM (highest dose often 36.5 µM), for inactives: top-dose activity change, negative = inhibition, actives largely listed as inhibitors; actives 0.63% (n = 310,000); AID 720579; calls by dose curve; tested in A549 cells; note: potency is the fitted concentration of half-maximal effect; nearly all actives have a fitted effect of over 35% in size
Sm TGR inh: inhibitors of Schistosoma mansoni thioredoxin glutathione reductase; Q962Y6; purified TGR, DTNB reduction, TNB absorbance 405 nm; Potency, µM (highest dose often 114 µM), for inactives: at the highest dose activity change, negative = inhibition, actives largely listed as inhibitors; actives 3% (n = 360,000); AID 485364; note: potency is the fitted concentration of half-maximal effect; nearly all actives have a fitted effect of over 60% in size
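TGR 20 nM + NADPH 100 uM (dispensed conc.), cpd preinc 15 min RT; start with NADPH (500 uM addition) then DTNB (15 mM addition). Kinetic TNB absorbance, 405 nm filter. Four-parameter Hill fit across titration.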
HCMV antiviral: blocks human cytomegalovirus replication. HFF cells, HCMV-luciferase reporter, 72 h; active compounds read low. activity change, negative = inhibition, % at 57.5 µM. actives 4.5% (n = 410,000). AID 1259415; in the data active = activity change below about -60%; inconclusive = no clear call, values can overlap the other calls; inactive = above about -39%
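Inhibition of viral replication was scored as loss of reporter luminescence in HFFs infected with HCMV-luciferase (MOI 1 PFU/cell) for 72 h; compounds tested at 2 doses, normalized to buffer and Salinomycin controls.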
HCV inh: HCV inhibition; actives 3.4% (n = 340,000); Huh7.5.1 HCVcc-Cre infection, luciferase reporter, 44 h; Potency, µM (titrated, usually from 41.8 µM), for inactives: at the top dose activity change, negative = inhibition, most hits filed as inhibitors; note: potency is the fitted concentration of half-maximal effect
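Reporter virus HCVcc-Cre (~0.5 moi) infects cells exposed to compound; seeding density 1,000 cells/well with 4 h settling beforehand. Luminescence, 15 sec read, taken 44 h post-infection following a 15 min RT substrate incubation.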
The depositor's hits bear a star; i = inactive; ? = inconclusive; nt = no result shown; [ ] = remark or other dose. Unless noted, calls come from the whole dose curve; as a rule, active = well fitted curve in the direction sought with a large enough effect; inconclusive = small, poorly fitted or top-dose-only effect, or another doubt; inactive = no such curve, though single readings can be large; an effect the other way counts as inactive or inconclusive. % is set by controls: 0 for no effect and ±100 for the full control effect.

SMILES	FMDV antiviral	Vaccinia Venus	Vaccinia mCherry	Sm TGR inh	HCMV antiviral	HCV inh
CCc1cc(C(=O)NC2CCCN(Cc3ccccc3F)C2)n(C)n1 (configuration not stated)	?	nt	nt	-17.1%	-34.2	8.91µM*
O=C(CCC1CCCCC1)Nc1c2c(nn1-c1ccc(F)cc1)CS(=O)(=O)C2	-24.7%	-2.3%	-8.9%	-26.8%	23.5	nt
CN(C)S(=O)(=O)N1CCC(Oc2cccc(C(=O)NC3CCCCC3)c2)CC1	?	-18.5%	i	-26.2%	?	5.62µM*
O=C(NCc1ccc2[nH]c3c(c2c1)CCCC3)c1ccc(S(=O)(=O)N2CCCCC2)cc1	?	-29.3%	-25.1%	1.0%	-77.9*	?
COc1ccccc1Nc1c2c(nc3ccc(NC(=O)/C=C/c4cccc(OC)c4OC)cc13)CCCC2	-27.1%	?	?	-0.2%	-98.8*	nt
CCOC(=O)c1c(N)sc(C(=O)N2CCCC2)c1C	0.0%	?	nt	6.1%	-15.4	1.9%
Cc1ccc2c(c1)c1ncnc(N3CCN(c4ccccc4)CC3)c1n2C	20µM*	-8.9%	nt	0.0%	86.9	11.0%
CC(C)OP(=O)(c1ccccc1)c1ccccc1	-7.4%	-14.5%	i	3.3%	?	4.5%
Cc1ccc(CN2CCNC(=O)C2CC(=O)N(C)C2CCCCC2)cc1 (configuration not stated)	0.7%	-3.1%	-28.5%	44.7µM*	-1.2	-7.7%
CCOc1cccc(C(=O)Nc2cccc(NC(=O)c3ccco3)c2)c1	-5.2%	-12.6%	i	1.8%	-61.8*	?
CCOc1ccc(-n2c(CCC(=O)O)ccc2-c2ccc(Br)cc2)cc1	-27.8%	1.9%	-12.8%	?	0.7	nt
Cc1ccc(NC(=O)CCc2nc3sc4c(c3c(=O)[nH]2)CCCC4)c(Br)c1	-10.9%	-14.4%	-0.4%	-2.5%	nt	12.7%
Cc1ccc2c(CC(=O)Nc3c(C(=O)c4ccc(F)cc4)oc4ccccc34)coc2c1	25.6%	-7.9%	-7.7%	-5.5%	3.8	nt
O=C(Nc1cccc(Cl)c1)Nc1nnc([C@@H]2C[C@H](O)[C@@H](CO)O2)s1	12.5%	1.8%	0.0%	nt	-14.5	nt
COc1ccc(C#Cc2cccc(-c3nc(C(=O)NCc4ccc(Oc5ccccc5)cc4)cc4c3[C@@H](CCO)N(S(=O)C(C)(C)C)C4)c2)cc1OC (some centres not stated)	-16.7%	0.6%	10.2%	nt	-28.0	nt
CCn1cc(C(=O)N2CCN(c3ccc(OC)cc3)CC2)c(=O)c2cc(S(=O)(=O)N(C)C3CCCCC3)ccc21	3.8%	-0.6%	-8.6%	-0.6%	19.4	nt
C[N+](C)(C)CCC(=O)c1cccc2ccccc12	-19.5%	?	?	nt	nt	nt
Cc1ccc(C)c(S(=O)(=O)/N=C2\C=C(NS(=O)(=O)c3ccccc3)C(=O)c3ccccc32)c1	-11.3%	8.5%	?	?	18.0	3.5%
Cn1c(SCC(=O)N/N=C/c2ccco2)nc2ccccc21	-5.8%	nt	nt	-8.9%	47.0	-4.9%
CN(C)c1ccc(C=C2C(=O)NC(=S)NC2=O)cc1	28.2µM*	-8.6%	-17.8%	nt	22.3	?
Cc1ccc(S(=O)(=O)N2CCOCC2)cc1NC(=O)COC(=O)CNC(=O)c1ccccc1	-2.7%	-7.7%	i	-1.8%	-16.2	1.7%
Cc1ccc(S(=O)(=O)CC(=O)Nc2sc3c(c2C#N)CCCCC3)cc1	-13.9%	-10.9%	-11.1%	-5.9%	0.0	nt
CCN(c1ccc(C)cc1)S(=O)(=O)c1nnc(NC(=O)c2ccco2)s1	13.9%	-9.6%	-8.8%	22.4µM*	-5.7	13.2%
Cc1csc2ncc(C(=O)NCc3ccco3)c(=O)n12	17.7%	-25.9%	-29.9%	44.7µM*	-25.7	-3.8%
O=C1/C(=C/c2ccncc2)SC(=S)N1Cc1ccccc1	?	-7.0%	-11.7%	-11.4%	-72.7*	7.4%
SMILES	FMDV antiviral	Vaccinia Venus	Vaccinia mCherry	Sm TGR inh	HCMV antiviral	HCV inh
O=C1C2CC=CCC2C(=O)N1CC(=O)N(Cc1ccccc1)C1CCS(=O)(=O)C1 (configuration not stated)	2.6%	nt	nt	0.3%	20.4	4.3%
CN(C)c1ccc(-c2ccc3ncnc(-n4ccnc4)c3c2)cc1	-2.2%	nt	nt	nt	nt	nt
NC(=O)C1=CC2C3C=CC2(O)C(=O)OC3O1 (configuration not stated)	?	-13.9%	-10.9%	nt	-96.8*	8.91µM*
CCC1CN(C(=O)C2CCN(S(=O)(=O)c3c(C)noc3/C=C/c3ccccc3F)CC2)c2cc(C)ccc2O1 (configuration not stated)	-17.5%	-11.7%[7.34 µM]	-6.9%[7.34 µM]	21.4%	60.5	nt
COc1ccccc1Sc1nc(-c2ccccc2)ncc1OC	-20.1%	-14.0%	i	8.0%	?	?
CC(C)Nc1ncnc2c1ncn2[C@H]1CN(C2CCCC2)C[C@@H](CO)O1	-9.5%	-8.6%	14.6%	nt	-38.0	nt
COc1ccc(CC(=O)Nc2cccc(SC)c2)cc1OC	?	-15.6%	i	?	-66.2*	3.98µM*
Cc1cc(=O)[nH]c(SCC(=O)Nc2ccc(S(N)(=O)=O)cc2)n1	0.2%	2.4%	i	-0.9%	-61.4*	16.7%
COc1ccc(C(=O)Nc2ccc3oc(-c4cccc(Cl)c4)cc(=O)c3c2O)cc1	-14.4%	-12.4%	i	?	-67.5*	?
CCOC(=O)c1cnc(SCCN2CCOCC2)nc1N	24.8%	-7.1%	i	1.6%	-28.7	5.8%
CCN(CC)CCCCCCCCOC(=O)c1cc(OC)c(OC)c(OC)c1	-8.5%	?	?	1.6%	28.7	0.562µM*
COc1ccccc1NC(=O)C1=C(C)Nc2nc(SCc3ccccc3Cl)nn2C1c1cccnc1 (configuration not stated)	-17.8%	?	?	10.5%	12.9	nt
CC(=O)Nc1ccc(S(=O)(=O)Oc2ccc(C(=S)N3CCCCC3)cc2)cc1	?	-23.7%	?	-3.8%	?	?
CCn1c(SCC(=O)NCc2ccccc2)nnc1-c1ccccc1O	nt	-8.2%	-13.8%	-0.3%	5.4	-0.1%
O=C1c2cccc3cccc(c23)C(=O)N1CCN1CCN(C(=S)Nc2ccc(Cl)cc2)CC1	13.7%	-3.8%	-15.1%	1.2%	3.9	-13.6%
COC(=O)C(=C/C(C)=C/c1cccs1)C(=O)OC	28.2µM*	-14.3%	-17.3%	?	-26.4	-4.6%
Nc1nc(-c2cccs2)c(CC(=O)O)s1	1.3%	0.9%	i	39.8µM*	-19.4	5.0%
COc1ccc(-c2csc(NC(=O)c3ccoc3C)n2)cc1	-8.5%	-3.6%	i	3.1%	?	11.2µM*
O=C(Nc1ccc2nc(SCCOc3ccccc3Cl)sc2c1)c1ccc2c(c1)OCO2	?	-23.6%	-0.8%	7.1%	-26.6	nt
